For 39 compounds, growth results are on record in PubChem BioAssay (NCI).

The panel holds about 83,000 compounds, 20% with a hit somewhere; the sample as a whole holds those more often.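 Activity criterion: percent growth below 10, measured after cells in 96-well plates were exposed to a single compound concentration for 48 hours.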 Unmarked numbers belong to inactive results. Active and inactive are the calls of the source.

This test concerns LOX IMVI melanoma. Briefly: NCI-60 one-dose screen, 48 h (100 = growth as untreated, 0 = no growth, -100 = all killed). To be noted: 10 µM.
On to `COc1cc(Cl)cc(-c2nn(-c3cccc(NC(=O)Nc4ccc(Cl)c(Cl)c4)c3)cc2-c2ccncc2)c1`, for which the growth is 9.24% (active). Then `COc1cc2cc3c(nc2cc1OC)CCN3Cc1ccc(NC(=O)c2ccc(Cl)c(C(F)(F)F)c2)cc1`, with 89.9%; and `CCOC(=O)N1C/C(=C/c2ccc(Cl)cc2)C(=O)/C(=C/c2ccc(Cl)cc2)C1`, with -56.8% (active); and `c1ccc(CSc2nnc3c4c5c(sc4nc(-c4cccnc4)n23)CCCCCC5)cc1`, with 60.1%. To `Cc1cc2ccccc2nc1-c1ccccc1F` belongs 97.8%; to `COc1ccc(S(=O)(=O)Nc2c(/C=C\c3cc(OC)c(OC)c(OC)c3)ccc(OC)c2O)cc1`, 15.5%; to `N=C(N)c1ccc(-c2ccc(-c3cccs3)s2)s1`, -75.7% (active). To `CSc1cc(SC)ncn1` belongs 105%; to `Cn1c(C(N)=O)cc2c1-c1nc(Nc3ccccc3)ncc1CCC2`, 40.5%; to `CCOC(=O)N/N=C\C(C)=N\NC(=O)OCC`, 96.2%. Consider `Nc1cc2c(cc1Cl)-c1ccc([N+](=O)[O-])cc1/C2=N\O`, for which the growth was 53.8%. Regarding `Cc1cccc(C)c1NC(=O)c1sc2nc3c(cc2c1N)C(=O)CCC3`, the growth is 91.3%. Then `Cc1cc(C)c(CCc2cc(C)c(C)cc2C)cc1C`, with 91.7%; and `CCN1CCC(CCOC)(CN2c3ccccc3Sc3ccc(Cl)cc32)C1` (centres undefined), with -5.49% (active); and `COc1ccc(OC)c(/C=C/c2nc(SCc3ccccc3)n(-c3ccc(Cl)cc3)n2)c1`, with 32.4%. To `CN1CCC(CNc2cc(C3(C(=O)Nc4cc(C(=O)Nc5ccc(Cl)c(C(F)(F)F)c5)ccc4F)CC3)ncn2)CC1` belongs -74.2% (active). On to `Cc1ccc(NC(=O)NC2CCCCC2)cc1`, for which the growth was 96.3%. Consider `CC1CN(Cc2ccccc2)C(=O)NC1=O` (centres undefined), for which the growth is 103%. As to `COc1cc(Cc2cc(-c3ccc(Cl)cc3)n[nH]c2=O)ccc1O`, the growth is 115%. Then `CN(C)CCNC(=O)c1cccn2c(=O)c3cc4ccccc4cc3nc12`, with 1.07% (active); and `CC(=O)CSC(C)=O`, with 101%. To `c1ccc(C(NC2CC3CCC2C3)c2ccccc2)cc1` (centres undefined) belongs 95.3%. Then `CC(C)=CCc1cc(O)cc2c1OC(C=C(C)C)C1=C2C(=O)C2=C(C1=O)S(=O)(=O)CCN2` (centres undefined), with 4.91% (active); and `COc1cc2c(cc1OCCCN1CCN(c3ncnc4ccccc34)CC1)N=CC1CCCN1C2=O` (centres undefined), with -39.4% (active). As to `Cc1cccc(Cl)c1NC(=O)c1ccc2nc(NC(=O)NC3CCN(C)CC3)sc2c1`, the growth was 79.7%. `CCOC(=O)c1ccc(NC(=O)Nc2ncc(Cl)cc2Cl)cc1`: the growth was 110%.

Take `COc1cc(-c2nc(-c3nnc(-c4ccccc4Cl)o3)c3ccccn23)cc(OC)c1OC`: the growth is 77.9%. To `Nc1nc(N)c(NC(=O)CNc2ccc(C(=O)O)cc2)c(N)n1` belongs 98.3%; to `COc1cc(-c2cc(C(=O)N3CCN(C(=O)c4ccccc4NCc4cccs4)CC3)nc3cc(-c4ccccc4)nn23)cc(OC)c1OC`, 70%; to `COc1ccc(NC(=O)CSc2nc3ccccc3c(=O)n2CCc2ccccc2)cc1`, 92.9%.

Take `COc1ccc(-c2nc3sc(C4CC4)nn3c2/C=C2/C(=O)Nc3ccc(OC)cc32)cc1`: the growth is 52.1%. `O=C(Nc1cccc(Br)c1)c1cc(=O)[nH]c2ccccc12`: the growth was 89.3%. To `FC(F)(F)c1ccc2nc(-c3nc(-c4ccccc4)n4ccccc34)[nH]c2c1` belongs 20.6%; to `Cc1cc(N(CCCNc2ccnc3cc(Cl)ccc23)Cc2cccs2)nc(Cl)n1`, 8.99% (active); to `O=C1C(c2ccccc2)C2C=CC(C2)N1O` (centres undefined), 99.6%. `CN1c2ccccc2[C@]2(Cc3ccccc3)Cc3ccccc3N[C@H]12`: the growth was 104%. To `CC1(C)CCC(=NNC(N)=S)CC1` belongs 89%; to `N=C(N)c1ccc(-c2ccc(-c3ccccc3)o2)nc1`, 83.4%; to `O=c1[nH]c(-c2ccc(Cl)cc2)nc2sc3c(c12)CCCC3`, 48.9%.
